Assay outcomes from PubChem.
In the library only some 19% were active in any assay of this set; here they are far more common.
HT1080NT lethal: kills 2HG-producing HT-1080-NT fibrosarcoma cells. HT-1080-NT fibrosarcoma viability, CellTiter-Glo ATP luminescence, 48 h. Potency, µM (titrated, usually from 46.1 µM), inactives show at the top dose activity, negative = less viability, usual class: cytotoxic. 1.6% of 360,000 active. AID 686970;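 also: NT is the 2HG producing partner of a matched IDH1 knockdown line; potency is read from the fitted curve at half-maximal effect; 0% = DMSO-treated cells and -100% = media-only wells without cells; nearly all actives have a fitted effect of over 55% in size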
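Viability by CellTiter-Glo luminescence after 48 h compound exposure at 37C of HT-1080-NT cells (750/well, RPMI, 5% FBS). % activity scaled between DMSO wells and medium-only wells, then curve-fitted and categorized by curve class.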
TDP1 cell CPT: growth inhibition of DT40 Tdp1-/-;hTDP1 cells with camptothecin (screen for TDP1 inhibitors). Potency, µM (top dose mostly 46.2 µM), for the others: at the highest dose activity change, negative = growth inhibition, actives largely listed as inhibitors. chicken DT40 Tdp1-/-;hTDP1 cells + 20 nM CPT, ATP luminescence, 48 h. 12% of 420,000 active; also: potency is read from the fitted curve at half-maximal effect; nearly all actives have a fitted effect of over 55% in size
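Chicken DT40 Tdp1-/- cells stably complemented with human TDP1 were seeded at 400 cells/well in medium containing 20 nM camptothecin, exposed to pin-transferred compounds, and grown at 37 °C for at least 48 hr. Viability was read as ATP luminescence.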
IL1B secr inh: inflammasome signaling inhibition, IL-1 beta readout; activity change, % at 57.5 µM; THP-1 LPS/ATP IL-1B secretion, AlphaLISA, 16 h; hits give low values; 4.7% of 360,000 active; in the data active = activity change below about -50%; inconclusive = mostly about -30% to -49%
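Secreted IL-1B measured by AlphaLISA bead assay after 16 h compound exposure of THP-1 cells; compounds (final up to 57.5 uM) added 1 h before LPS (250 ng/mL) and ATP (1.25 mM) stimulation; lower signal means less secretion.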
HT1080 IDH1KD tx: toxicity to HT-1080 IDH1 knockdown cells (counter line); 2% of 360,000 active; Potency, µM (top dose mostly 46.1 µM), without a hit: top-dose activity, negative = toxicity, actives largely listed as cytotoxic; AID 686971; HT-1080 IDH1 knockdown viability, ATP luminescence, 48 h;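 also: potency is read from the fitted curve at half-maximal effect; 0% = DMSO wells and -100% = cell-free medium wells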
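After a 2 h attachment period, IDH1KD HT-1080 cells took pin-transferred compound for 48 h at 37 °C; ATP-based luminescence after 10 min room-temperature reagent incubation reported viability.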
DT40 TDP1 no CPT: qHTS for Inhibitors of human tyrosyl-DNA phosphodiesterase 1 (TDP1): qHTS in cells in absence of CPT. DT40 Tdp1-/- hTDP1 cells, no CPT, ATP luminescence, 48 h. Potency, µM (titrated, usually from 46.2 µM), without a hit: top-dose activity change, negative = growth inhibition, hits mostly inhibitors. 15% of 420,000 active; also: potency is read from the fitted curve at half-maximal effect; nearly all actives have a fitted effect of over 55% in size
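Chicken DT40 Tdp1-/- cells stably complemented with human TDP1 were seeded at 400 cells/well with DMSO in place of 20 nM camptothecin. After compound pinning, cells grew at least 48 hr at 37 °C; viability read by CellTiter-Glo luminescence.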
ELG1 DNA repair: ELG1-dependent DNA repair inhibition; HEK293T ELG1-luciferase reporter, luminescence, 16 h; DNA damage induced by 5-fluorouridine; 2.3% of 330,000 active; Potency, µM (titrated, usually from 46.1 µM), for the others: top-dose activity change, negative = inhibition, most hits filed as inhibitors; also: potency is read from the fitted curve at half-maximal effect; nearly all actives have a fitted effect of over 55% in size
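Luminescence from the luciferase reporter, measured 30 min after ONE-Glo reagent at room temperature, was the read-out. Beforehand, 2,000 cells per well were exposed for 16 hr at 37 °C to 5-fluorouridine together with compound or vehicle.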
Starred values were filed as active, the others as inactive; u = inconclusive; x = no result shown. Unless noted, calls follow the shape of the dose curve; as a rule, active = well fitted curve in the direction sought with a large enough effect; inconclusive = small, poorly fitted or top-dose-only effect, or another doubt; inactive = no such curve, though single readings can be large; an effect the other way counts as inactive or inconclusive. Unless noted, % is scaled to controls: 0 for no effect and ±100 for the full control effect.

SMILES | HT1080NT lethal | TDP1 cell CPT | IL1B secr inh | HT1080 IDH1KD tx | DT40 TDP1 no CPT | ELG1 DNA repair
CCC(C)C(=O)Nc1nc(C)c(-c2csc(Nc3ccc(Cl)cc3)n2)s1 (centres undefined) | -2% | 16µM* | -1 | -9% | 9.2µM* | 8.2µM*
CCOc1ccc(CCNC(=O)c2cc3sccc3n2CC)cc1OCC | -9% | 5.2µM* | -24 | -1% | 5.8µM* | x
O=C(Nc1nnc(S(=O)(=O)N2CCCC2)s1)c1ccc(F)cc1 | x | 7% | x | x | -12% | x
Cc1cc(C)nc(NC(=NCCc2c[nH]c3ccccc23)NC(=O)Nc2cccc([N+](=O)[O-])c2)n1 | -3% | 13µM* | -1 | -6% | 7.3µM* | 5.2µM*
CC1CN(C(=O)/C=C/c2ccccc2[N+](=O)[O-])CC(C)O1 (centres undefined) | 13% | -3% | 4 | 16% | -3% | 2%
CCOc1ccccc1NC(=O)CN1C(=O)COc2ccc(S(=O)(=O)NC3CCCC3)cc21 | x | 26µM* | x | x | u | x
FC(F)(F)c1cc(Cl)c2nc(-c3ccccc3)c(Cc3ccccc3)n2c1 | 22% | -21% | 0 | 13% | 3% | x
COCCN(C(=O)COC(=O)/C=C/c1ccc(SC)cc1)c1c(N)n(Cc2ccccc2)c(=O)[nH]c1=O | 7% | -19% | 35 | 8% | -4% | x
CCN(Cc1ccccc1)C(=O)CN1C(=O)COc2ccc(S(=O)(=O)N3CCOCC3)cc21 | x | u | x | x | -26% | x
Fc1ccc(CNc2nc(-c3ccccc3)nc3ccccc23)cc1 | u | u | -62* | -18% | u | u
CCOC(=O)c1c(C)[nH]c(C)c1S(=O)(=O)NCCCN1CCOCC1 | u | 4% | 5 | 5% | 13% | u
CCn1cc(C(=O)NCc2ccc3c(c2)OCO3)c(=O)c2cc(S(=O)(=O)N(C)C)ccc21 | -2% | u | -21 | -1% | 18µM* | 16µM*
COc1cccc(Cn2cnc(-c3ccccc3OC)c2-c2cc(C)cc(C)c2)c1 | u | u | -3 | u | u | x
C=CCn1c(CSCc2ccccc2)nnc1SCC(=O)N1CCN(c2ccccc2)CC1 | 3% | u | 0 | 3% | 15µM* | u
CCOc1ccc(NC(=O)C(=O)N/N=C/c2cccnc2)cc1 | 1% | -4% | 6 | 20% | 22% | 7%
CC1Cc2cc(S(=O)(=O)NCc3ccccc3Cl)ccc2N1C(=O)C1CCC1 (centres undefined) | x | 15µM* | x | x | 7.3µM* | x
CC(C)(C)OC(=O)C[C@@H]1C/C=C\C[C@@H](CC(=O)N(CCO)Cc2ccccc2)C(=O)NC[C@@H](c2ccccc2)OC1=O | -5% | 21µM* | -4 | 0% | u | u
CSc1ccc(-c2nc(CSCC(=O)N3CCOCC3)c(C)o2)cc1 | 2% | u | 3 | -15% | u | u
CCOc1ccc(NC(=O)c2ccc(NC(=O)N3CCSc4ncccc43)cc2)cc1 | x | -20% | x | x | -29% | x
O=C(CSc1nnc(-c2ccccc2F)n1C1CCCCC1)N1CCCC1 | 6% | -24% | 19 | 15% | -23% | -11%
O=C(Cc1ccc(F)cc1)N1CCN(c2ccc([N+](=O)[O-])cc2)CC1 | -2% | 21µM* | -3 | -2% | u | -16%
CS(=O)(=O)Nc1cccc(C2=NN(C(=O)c3ccccc3Cl)C(c3ccccc3O)C2)c1 (centres undefined) | -13% | 15µM* | 24 | -11% | 29µM* | u
O=C1NCCN(CC2CCN(CCc3ccccc3)CC2)C1=O | 14% | -15% | 11 | 0% | -12% | x
O=C(NCCCOc1ccc([N+](=O)[O-])cc1Cl)OCc1ccccc1 | 2% | -29% | u | 9% | -25% | x
CC(=O)c1cccc(NC(=O)Cn2nc(C)n3cccc3c2=O)c1 | x | -11% | x | x | 16µM* | x
SMILES | HT1080NT lethal | TDP1 cell CPT | IL1B secr inh | HT1080 IDH1KD tx | DT40 TDP1 no CPT | ELG1 DNA repair
COc1ccc(C2=C(C)C(=NCCCN3CCN(c4cc(Cl)ccc4C)CC3)NS2(=O)=O)cc1 | x | 6.5µM* | x | x | 8.2µM* | x
Cc1nc2ncnn2c(N2CCCC(C(=O)Nc3ccc4c(c3)CCC4)C2)c1C (centres undefined) | u | 21µM* | -5 | -22% | 23µM* | 18µM*
CCCCNc1c(-c2ccc(OC)c(SC(C)CC)c2)nc2cc(C)ccn12 (centres undefined) | 21µM* | 16µM* | -85* | 23µM* | 15µM* | u
C/C(=N\NC(=O)c1[nH]c2c([N+](=O)[O-])cc(C)cc2c1-c1ccccc1)c1cccnc1 | -8% | 26µM* | -21 | 0% | 15µM* | -18%
C/C(=N/NC(=O)c1cccs1)c1ccc(NC(=O)COc2ccc(Cl)cc2Cl)cc1 | -8% | 15µM* | -11 | -16% | u | u
O=C(CSc1c2c(nc3cc(Cl)ccc13)CCCC2)NCc1ccco1 | -19% | 23µM* | -66* | u | 16µM* | 17%
Cc1ccc(N(CC(=O)N2CCN(Cc3ccccc3)CC2)S(C)(=O)=O)cc1C | -3% | -5% | -2 | -2% | 4% | -13%
CN1CCN(c2ncc3nc(-c4cccs4)c(=O)n(Cc4cccs4)c3n2)CC1 | x | 18µM* | x | x | u | x
